# Measured values from PubChem BioAssay (NCATS).
# Inconclusive results are not listed. Values without a mark were called inactive. Activity calls are given as the source filed them. Calls follow the shape of the dose curve; as a rule, active = well fitted cell-killing curve with a large enough effect; inconclusive = small, poorly fitted or top-dose-only effect; inactive = flat fitted curve, though single readings scatter.
# Assay: Cell Viability - LYMP2-021 (AID 974);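 also: compound exposure lasts 24 hours at 37 °C; nearly all actives have a fitted effect of over 55% in size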
# Details: LYMP2-021 lymphoblastoid cells viability; series mostly up to 92.2 µM; activity change, negative = cytotoxicity: at the top concentration
# Summary of the method: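 Concentration-response cytotoxicity in a human lymphoblastoid line: 24 hr treatment at 37 C in complete culture medium, tetraoctylammonium bromide as positive control, luminescent ATP quantitation as viability measure.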
# % is scaled to controls: 0 for no effect and ±100 for the full control effect; potency is read from the fitted curve at half-maximal effect.
Compound,"activity change, negative = cytotoxicity [%]",Potency
CCCCCCc1ccc(-c2ccc(C#N)cc2)cc1,-8.73,–
Nc1cnn([C@@H]2O[C@H](CO)[C@@H](O)[C@H]2O)c(=O)n1,7.37,–
CCCCCCCCOc1ccc(C(=O)O)cc1,-9.49,–
Oc1c(Cl)cc(Cl)c(Cl)c1Cl,-5.82,–
CC(C)OCC1CO1 (stereo not drawn),3.67,–
C/C(Cl)=C/CCl,1.21,–
CCCCNCC,0.678,–
O=c1[nH]ncc2ccccc12,-5.13,–
c1ccc(COCc2ccccc2)cc1,-1.29,–
O=[N+]([O-])c1cccc(I)c1,-0.395,–
c1ccc2c(c1)ccc1ccccc12,-3.22,–
Nc1ccc(N=Nc2ccccc2)c(N)c1,-11.9,–
Cc1ccc(C(=O)O)cc1[N+](=O)[O-],0.205,–
COc1ccc([N+](=O)[O-])cc1N,-2.43,–
OCC(CO)(CBr)CBr,0.365,–
Nc1cc(C(=O)O)c(O)c(S(=O)(=O)O)c1,-3.56,–
Oc1ccc2c(c1)OCO2,-1.66,–
c1ccncc1,-1.15,–
CC(=O)OC1CC(C)OC(C)O1 (stereo not drawn),-0.508,–

Compound,"activity change, negative = cytotoxicity [%]",Potency
O=C(OCc1ccccc1)c1ccccc1O,-11,–
C/C=C/C=C/C=O,–,39.8 µM (active)
CCN(CC)c1ccc2c(C)cc(=O)oc2c1,-10.9,–
c1c[nH]cn1,-0.596,–
c1ccc(SCCSc2ccccc2)cc1,1.86,–
O=C(O)/C=C/c1ccc(/C=C/C(=O)O)cc1,0.13,–
CCCCOC(=O)COc1ccc(Cl)cc1Cl,3.44,–
CC(=O)OC(C(=O)c1ccccc1)c1ccccc1 (stereo not drawn),-3.71,–
CCCCCCN,0.208,–
CC(=O)Nc1cccc(C)c1,-5.51,–
CCC(Cl)CC(Cl)C(Cl)C(Cl)C(Cl)C(C)Cl (stereo not drawn),-3.63,–
COc1ccc(C)cc1N,-5.94,–
CCc1ccc(C(c2ccc(CC)cc2)C(Cl)Cl)cc1,-11,–
C[C@@H]1CC2(OC(O)[C@]3(C)O[C@H]23)O[C@H]2C[C@@]3(C)[C@@H]4CC[C@H]5C(C)(C)C(O[C@@H]6OC[C@@H](O)[C@H](O)[C@H]6O)CC[C@@]56C[C@@]46CC[C@]3(C)[C@@H]12 (stereo partly drawn),-28.5,–
O=[N+]([O-])c1ccccc1Nc1ccccc1,-4.29,–
C=CC1CO1 (stereo not drawn),-0.904,–
COc1cc(-c2ccc(N=C=O)c(OC)c2)ccc1N=C=O,-3.9,–
CCOC(=O)C1OC1c1ccccc1 (stereo not drawn),-10.9,–
COc1ccc(C(=O)Nc2ccccc2)cc1[N+](=O)[O-],-13.4,–
